Source: ChEMBL document CHEMBL1157539, “Thousands of chemical starting points for antimalarial lead identification” (Nature, 2010)

Assays:
Assay type in all cases: functional
[1] = system: Plasmodium falciparum; test: GSK_TCMDC: Inhibition of Plasmodium falciparum 3D7 in whole red blood cells, using parasite LDH activity as an index of growth. Test compounds present at 2uM
[2] = system: Plasmodium falciparum; test: GSK_TCMDC: Inhibition of Plasmodium falciparum Dd2 in whole red blood cells, using parasite LDH activity as an index of growth. Test compounds present at 2uM
[3] = system: HepG2; test: GSK_TCMDC: Percent inhibition of human HepG2 cell line. Test compounds present at 10uM.

| Compound | Inhibition [1] [%] | Inhibition [2] [%] | Inhibition [3] [%] |
| --- | --- | --- | --- |
| CCOC(=O)NC1=NC(C)(C)N(OCc2ccc(Cl)c(Cl)c2)C(NC(=O)OCC)=N1 | 98 | 4 | 65 |
| CCC(CC)CN1C(=O)C(c2ccccc2)(c2ccccc2)N=C1N.O=CO | 97 | 81 | 14 |
| CCN(CC)CCNC(=O)c1ccc(NC(=O)c2ccc(-c3cc(NC(=O)CC4CCCC4)ccc3C)cc2)cc1 | 99 | 95 | 12 |
| CC(=O)Nc1nnc(SCc2c(C)cc(C(C)(C)C)cc2C)s1 | 98 | 91 | 3 |
| CCN(CC)CC(O)CNc1c2ccc([N+](=O)[O-])cc2nc2cc(OC)c(OC)cc12.Cl (stereo unspecified) | 100 | 100 | 78 |
| O=C(Nc1cccc(CN2CCCN(Cc3cccc(F)c3)CC2)c1)c1ccc(Cl)c(Cl)c1.O=C(O)C(F)(F)F | 85 | 6 | 28 |
| COc1ccc(C2C(C(=O)Nc3cc(C)ccc3OC)c3ccccc3C(=O)N2C)cc1 (stereo unspecified) | 86 | 3 | 3 |
| CCCNCc1ccc(-c2ccc(CN(Cc3cnc(C)cn3)C(=O)/C=C/c3ccccc3C)cc2)nc1.O=C(O)C(F)(F)F | 95 | 15 | 7 |
| COc1cccc(NC(=O)Nc2cc(C)nc3ccccc23)c1 | 100 | 48 | 2 |
| O=C(NCCc1ccccc1)c1cc(-c2cccnc2)cnc1NCC1CC1 | 93 | 35 | 3 |
| COc1ccc(-c2nc3c4ccccc4c4ccc(I)cc4c3[nH]2)cc1 | 96 | 16 | 4 |
| CCNc1cc(C(=O)N[C@@H](Cc2ccccc2)[C@H](O)CNC2CCC(C(C)(C)C)CC2)cc(N2CCCC2=O)c1 (stereo partly specified) | 98 | 98 | 38 |
| CN1CCN(c2ccc(-c3cccc(NC(=O)c4cccc([N+](=O)[O-])c4)c3)nn2)CC1 | 99 | 35 | 21 |
| O=C(/C=C/c1ccc(Cl)c(Cl)c1)NCCCCCCN1CCN(C(=O)Nc2ccc(Cl)c(C(F)(F)F)c2)CC1 | 99 | 43 | 47 |
| CCCCCCCN1CC[C@@H](C[C@H](N)Cc2ccnc3ccc(OC)cc23)[C@@H](CC)C1.O=C(O)C(=O)O | 91 | 51 | 33 |
| O=C(NCC1CCN(Cc2cccc(C(F)(F)F)c2)C1)c1cc(-c2cccc(F)c2)cs1.O=C(O)C(F)(F)F (stereo unspecified) | 87 | 5 | 19 |
| Oc1ccccc1-c1nc2cccnc2n1CCc1cccc(C(F)(F)F)c1 | 93 | 36 | 4 |
| CCOC(=O)[C@H](Cc1cccc2ccccc12)NC(=O)[C@H](CCC(=O)OC(C)(C)C)NC(=O)c1ccc(N(C)Cc2cnc3nc(N)nc(N)c3n2)cc1 | 93 | 96 | 66 |
| CCCCCCCC1=NN2C(=N)C(=Cc3cc(Br)c(OCc4ccc(F)cc4)c(OCC)c3)C(=O)N=C2S1 | 95 | 0 | 4 |
| CN(CC(=O)Nc1ccc(F)c(F)c1F)c1ncnc2sc(-c3ccccc3)cc12 | 95 | 34 | 0 |
| Cc1nc2ccc3ccc(CNc4ccc(C(=O)N[C@@H](CCC(=O)O)C(=O)N[C@@H](Cc5cccs5)C(=O)O)c(F)c4)cc3c2c(=O)[nH]1 | 97 | 96 | 43 |
| COc1ccc(Nc2nccc(NCC(O)c3cccc(C(F)(F)F)c3)n2)cc1 (stereo unspecified) | 98 | 33 | 22 |
| COc1cc2c(cc1OCCN1CCC(N3CCCCC3)CC1)N(C(=O)/C=C/c1ccccc1OC(F)(F)F)CC2.Cl | 100 | 93 | 64 |
| CN1CCc2cc(CN3CC4(C)CC3CC(C)(C)C4)c(O)cc2C(c2ccccc2)C1.Cl (stereo unspecified) | 98 | 88 | 0 |
| CC(C)CN(c1nc(C(=O)NNC(=O)[C@H](CC2CC2)NC(=O)c2cc3cc(OCCN(C)C)ccc3o2)cs1)C1CC1 | 87 | 97 | 0 |
| CSc1cccc(NC(=O)c2cc3ccccc3oc2=O)c1 | 92 | 75 | 0 |
| Cc1ccc(CNC(=O)[C@H](CCCN)Nc2cc(C)nc(Nc3ccccc3)n2)cc1.O=C(O)C(F)(F)F | 90 | 0 | 0 |
